Bioassay records as filed in PubChem.
TDP1 cell noCPT = qHTS for Inhibitors of human tyrosyl-DNA phosphodiesterase 1 (TDP1): qHTS in cells in absence of CPT | 420,000 tested, 15% active | AID 686978, 2013 | DT40 Tdp1-/- hTDP1 cells, no CPT, ATP luminescence, 48 h | Potency, µM (titrated, usually from 46.2 µM), hits mostly inhibitors; also: nearly all actives have a fitted effect of over 55% in size
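Compound effects on proliferation are scored in DT40 Tdp1-/-;hTDP1 cells in the absence of CPT. ATP levels (CellTiter-Glo luminescence) are recorded after a ≥48 hr, 37 °C incubation.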
HT1080 IDH1KD tx = HT-1080 IDH1 knockdown cell toxicity (counter line); HT-1080 IDH1 knockdown viability, ATP luminescence, 48 h; Potency, µM (titrated, usually from 46.1 µM), usual class: cytotoxic; 360,000 tested, 2% active
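Luminescent ATP read-out (CellTiter-Glo, 10 min at room temperature) after 48 h compound exposure at 37 °C gave viability of IDH1-knockdown HT-1080 cells. Activity was normalised to DMSO and cell-free wells, then fitted as concentration-response curves.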
IL-1B inflam inh = blocks inflammasome-driven IL-1 beta release. 360,000 tested, 4.7% active. THP-1 LPS/ATP IL-1B secretion, AlphaLISA, 16 h; hits give low values. AID 743279. activity change, % at 57.5 µM; in the data active = activity change below about -50%; inconclusive = mostly about -30% to -49%
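THP-1 cells pretreated 1 hr with compounds (up to 57.5 uM final), then stimulated with LPS (250 ng/mL final) plus ATP (1.25 mM final); secreted IL-1B measured by AlphaLISA after 16 hr, decreased signal indicating inhibition.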
HT1080-NT tox = kills 2HG-producing HT-1080-NT fibrosarcoma cells; Potency, µM (doses to about 46.1 µM), hits mostly cytotoxic; AID 686970; 360,000 tested, 1.6% active; HT-1080-NT fibrosarcoma viability, CellTiter-Glo ATP luminescence, 48 h;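 also: NT is the 2HG producing partner of a matched IDH1 knockdown line; nearly all actives have a fitted effect of over 55% in size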
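Toxicity toward the 2HG-producing NT line was scored as %Activity, normalised to DMSO and no-cell wells, from CellTiter-Glo luminescence after 48 hours' treatment.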
TDP1 cell CPT = DT40-hTDP1 cell growth loss with CPT. chicken DT40 Tdp1-/-;hTDP1 cells + 20 nM CPT, ATP luminescence, 48 h. Potency, µM (top dose mostly 46.2 µM), actives largely listed as inhibitors. 420,000 tested, 12% active; also: nearly all actives have a fitted effect of over 55% in size
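Chicken DT40 Tdp1-/- cells stably complemented with human TDP1 were seeded at 400 cells/well in medium containing 20 nM camptothecin, exposed to pin-transferred compounds, and grown at 37 °C for at least 48 hr. Viability was read as ATP luminescence.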
Numbers stand for hits; 0 = inactive; ? = inconclusive; - = no result shown; [ ] = dose if it differs, or a comment. A selection: hits, their analogues and other compounds. The true share with any hit is near 19%. Unless noted, calls follow the shape of the dose curve; as a rule, active = well fitted curve in the direction sought with a large enough effect; inconclusive = small, poorly fitted or top-dose-only effect, or another doubt; inactive = no such curve, though single readings can be large; an effect the other way counts as inactive or inconclusive.

SMILES	TDP1 cell noCPT	HT1080 IDH1KD tx	IL-1B inflam inh	HT1080-NT tox	TDP1 cell CPT
Cc1cccc(C(=O)NNC(=O)c2ccccc2O)c1	21µM	?	0	0	?
Cc1ccc(C(=O)NCC(=O)NCC(=O)OCc2ccc(Oc3ccc([N+](=O)[O-])cc3)cc2)cc1	21µM	0	0	0	?
O=C(Nc1ccccc1Cl)c1cc(S(=O)(=O)N2CCC3(CC2)OCCO3)ccc1F	?	0	0	0	?
Cc1nc2sc(C(N)=O)c(N)c2c2c1CCCC2	?	0	-94.5	0	?
Cc1cccc2c1NC(=O)C2=O	0	0	0	0	?
CCC1(c2ccccc2)NC(=O)N(Cc2ccc(C(=O)OC)cc2)C1=O (stereo not drawn)	0	0	0	0	0
CCc1cccc(C)c1NC(=O)C1=C(C(=O)O)CCCC1	0	0	0	0	0
COc1ccc(Cc2nc3ccc(C(=O)NC(C)Cc4ncccc4C)cc3o2)cc1OC (stereo not drawn)	?	0	0	0	18.4µM
O=C(CN1C(=O)C2C3C=CC(C3)C2C1=O)OCC(=O)c1ccc([N+](=O)[O-])cc1 (stereo not drawn)	?	0	-69.4	0	?
COc1ccc(-c2nc3ccc(C)cn3c2Cc2ccccc2)cc1OC	23µM	?	?	?	18µM
Cc1ccccc1NC(=S)N(Cc1ccccc1)Cc1cccs1	0	0	0	0	0
COc1ccc(CNCc2cccc(Cl)c2)cc1	0	0	0	0	?
CCCNC(=O)C1(C)CCN(C(=O)c2ccc(F)c(Cl)c2)C1 (stereo not drawn)	0	0	0	0	0
Cc1cc(C)c2c(-n3cccc3)c(C(=O)NNS(=O)(=O)c3ccc(Br)cc3)sc2n1	0	0	0	0	0
CC1CCc2c(sc(NC(=O)CSc3ncn[nH]3)c2C#N)C1 (stereo not drawn)	23µM	?	0	0	?
CN(C)CCCCCCNc1nccc(N2CCN(C)CC2)n1	20µM	-	-	-	10µM
CCOc1cc(/C=N/NC(=O)C(=O)N/N=C/c2ccc(O)c(OCC)c2)ccc1O	0	0	0	0	0
COc1ccc(S(=O)(=O)NC(C)C(=O)Nc2ccc3c(c2)OCCO3)cc1OC (stereo not drawn)	0	0	0	0	0
Cc1nnsc1NC(=O)OCc1ccc(Cl)cc1Cl	?	0	0	0	0
CC1=NN(C(=O)c2ccc(Cn3nc(C)cc3C)o2)C(O)(C(F)(F)F)C1 (stereo not drawn)	2.5µM	6.3µM	0	7.1µM	1.3µM
c1ccc(CNc2ncnc3sc4c(c23)CCC4)nc1	15µM	0	0	0	?
CCn1c(O)c(N=NC(=O)c2cccs2)c2ccccc21	14.6µM	0	0	0	23.1µM
Cc1nnc(NCc2ccccc2)c2ccccc12	0	0	0	0	0
Cc1ccc(C)c(CN2C(=O)c3ccccc3S(=O)c3ccc(C(=O)NCCc4ccc(Cl)cc4)cc32)c1 (stereo not drawn)	7.3µM	-	-	-	13µM
COc1cccc(OCc2nc3ccccc3[nH]2)c1	?	0	0	0	13µM
SMILES	TDP1 cell noCPT	HT1080 IDH1KD tx	IL-1B inflam inh	HT1080-NT tox	TDP1 cell CPT
O=C(NCc1cccc(F)c1)c1cccc2c1C(=O)c1ccc(N3CCCC3)cc1S2(=O)=O	12µM	0	0	0	?
O=C(Nc1ccc(N2CCCCC2)c(Cl)c1)c1ccc2c(c1)OCCO2	20.6µM	?	0	?	?
C#Cc1ccc([C@H]2C=C(C(=O)NCc3ccccc3)O[C@@H](OCc3ccc(CO)cc3)C2)cc1	0	0	0	0	0
CCc1ccc(NC(=O)CSc2nc(C)c(C(=O)Nc3ccccc3)c(-c3ccc(OC)c(OC)c3)c2C#N)cc1	0	-	-	-	0
CC(=O)N1N=C(c2ccco2)CC1c1ccc(Br)cc1 (stereo not drawn)	0	0	0	0	0
O=C(/C=C/c1ccc(Cl)cc1)NC(=S)Nc1ccc(N2CCOCC2)c(Cl)c1	11.6µM	?	0	?	11.6µM
N#C/C(=C\Nc1ccc2c(c1)OCCO2)c1nc(-c2ccccc2)cs1	?	0	0	0	?
CC1CCCN(C(=O)CNC(=O)c2sc3ccccc3c2Cl)C1 (stereo not drawn)	?	0	-	0	0
CCO[C@H]1C[C@@H](c2ccc(CC)cc2)N(S(=O)(=O)c2ccc(C)cc2)C2CC(c3ccc(CC)cc3)N(S(=O)(=O)c3ccc(C)cc3)CC21 (stereo partly drawn)	?	0	0	0	?
CCNC(=O)C1(C)CCN(C(=O)c2ccc(OC)cc2OC)C1 (stereo not drawn)	0	0	0	0	0
Cc1occc1C(=O)O/N=C(\N)c1ccc(Cl)cc1	0	0	0	0	0
Cc1ccc(C(C)C)c(OCc2nn(CC(=O)c3ccc(OC(F)F)cc3)c3[n+]2CCCCC3)c1	0.581µM	18.4µM	-107.4	14.6µM	0.581µM
O=C(CSc1nnc2sc3ccccc3n12)NCc1ccc2c(c1)OCO2	0	0	0	0	0
CC(=O)Nc1ccc(-c2ccnc3c2CC(C(=O)Nc2ccc(C(C)C)cc2)O3)cc1 (stereo not drawn)	?	0	0	?	?
O=C(NCCc1ccccc1)c1ccc(CSc2nc3ccncc3n2Cc2ccccc2F)cc1	?	-	-	-	15µM
CCOCc1c(C(=O)NC2=Nc3ccccc3NC(CC)=C2C(=O)OCC)oc2ccccc12	16µM	?	0	?	23µM
CCOC(=O)C1(C)Oc2ccccc2C(C(=O)OC)=C1C(=O)OC (stereo not drawn)	16.4µM	0	0	0	?
CC(=O)c1c(C(C)=O)c(C)n(C(c2ccccc2)c2ccccc2)c1C	20.6µM	0	0	0	?
COc1cccc(N2CCN(c3ccc4nnc(CCC(=O)Nc5cccc(C(C)=O)c5)n4n3)CC2)c1	?	0	0	0	16.4µM
Cc1c(NS(=O)(=O)c2ccccc2)cc(C(C)C)c(O)c1S(=O)(=O)c1ccc(Cl)cc1	0	-	-	-	?
NC(=NCCc1c[nH]c2ccccc12)NC(=O)c1ccc(Cl)cc1	0	?	0	?	?
COc1ccc(/C(=C/Nc2cccc(Br)c2)C(C)=O)cc1OC	?	0	-84.5	0	0
Cc1ccc(CNC(=O)COC(=O)c2ccccc2OCC(=O)Nc2ccc(Br)cc2)cc1	0	0	-	0	0
COc1ccc(S(=O)(=O)Nc2cc3c(C(C)=O)c(C)oc3c3ccccc23)cc1	0.651µM	0.517µM	0	1.3µM	0.651µM
Cc1cc(N/N=C/c2ccc(F)cc2)nc(NCc2ccccc2)n1	11.6µM	16.4µM	-96.5	18.4µM	8.2µM
